PABP polyA inh – blocks human PABP binding to poly(A) RNA; P11940; fluorescence polarization; inhibition, % at 35 µM; hit rate 1% among 290,000; AID 2014;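 further: calls also rest on retests at 20 µM and on dose response follow-up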
eIF4H FP inh – inhibitors of RNA binding by human eIF4H | Q15056 | eIF4H fluorescence polarization binding assay | inhibition, % at 35 µM | hit rate 0.94% among 290,000;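 further: calls also rest on retests at 20 µM and on dose response follow-up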
PERK inh – blocks human PERK kinase. inhibition, % at 5.6 µM. CHO PERK-DD fusion, SEAP luminescence translation reporter. hit rate 0.17% among 220,000. Q9NZJ5;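 active means inhibition above the mean inhibition of all tested compounds plus 3 SD, set separately per screening campaign, cut at about 2.9% in these data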;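 further: PERK kinase domain activated by AP20187 dimerizer at 100 nM; 0% = DMSO with dimerizer and 100% = rapamycin at 8.4 µM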
GRK2 inh – inhibitors of human GRK2 displacing RNA aptamer. hit rate 0.59% among 330,000. bead flow cytometry, FAM-aptamer displacement from GRK2. inhibition of aptamer binding, % at 10 µM. AID 488847;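 active means inhibition of aptamer binding above 40%, roughly 3 SD of noise, on plates passing a quality check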;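 further: median bead fluorescence of bound FAM aptamer so fluorescent compounds give negative values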
MLLE-PAM2 inh – inhibitors of microRNA-mediated deadenylation, human PABP1 MLLE binding; P11940; GST-MLLE / FITC-PAM2 fluorescence polarization; inhibition, % at 20 µM; hit rate 0.36% among 360,000; AID 588489; in the data active means inhibition above about 35%, passing the limit was not always enough;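 further: plate controls were DMSO wells with GST-MLLE for no effect and wells lacking GST-MLLE protein for full effect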
The depositor's hits bear a star; ? = inconclusive; / = no result given. Only some compounds are listed: those with a hit (about 1.9% of all), similar ones and a draw of the others. Unless noted, how the calls were made is not given here.

SMILES	PABP polyA inh	eIF4H FP inh	PERK inh	GRK2 inh	MLLE-PAM2 inh
COc1cc(/C=N/NC(=O)c2ccncc2)c([N+](=O)[O-])cc1OC	-8	4	/	2	4
CCOP(=O)(Nc1ccc2oc(=O)c3ccccc3c2c1)OCC	9	3	-1	0	-10
COc1ccccc1N1C(=O)CC(N(O)c2ccccc2)C1=O (stereo not drawn)	5	-2	1	2	2
O=C1CCCC2=C1C(c1ccco1)Nc1ccc(C(=O)c3ccccc3)cc1N2 (stereo not drawn)	53*	82*	-1	4	-2
CN(C(=O)c1cccc(NC(=O)Cc2ccc(NC(=O)C3CCN(C(=O)C4CCCCC4)CC3)cc2)c1)C1CC1	/	/	/	/	-9
Fc1ccccc1NC(=S)Nc1cccc2cnccc12	2	58*	0	0	37*
CC(NC(=O)CN1c2cccc3cccc(c23)S1(=O)=O)c1ccc(S(N)(=O)=O)cc1 (stereo not drawn)	/	/	/	2	-7
Cc1cc(C)nc(SCNC(=O)c2ccc(Cl)cc2)n1	-6	0	0	0	44*
CC(=O)Oc1ccc(-c2cccc(C(=O)O)c2)cc1	-4	2	1	1	7
Cc1c(Cl)cnn1CC(=O)NC1C(=O)N2C(C(=O)O)=C(CSc3nnnn3C)CSC12 (stereo not drawn)	-10	28	0	21	30
CC(C)(C)OC(=O)CN1C(=O)S/C(=C\c2ccc(-c3cccc(C(=O)O)c3)o2)C1=O	41	65*	/	11	/
Cc1cccc(N=C2NC(=O)/C(=C/c3cccnc3)S2)c1C	2	4	0	1	4
O=C(O)CCN1C(=O)c2ccc(Oc3ccc([N+](=O)[O-])cc3)cc2C1=O	6	-6	/	1	-7
CC1CC(C)(C)NC(=S)N1CCC(=O)Nc1ccc2c(c1)OCCO2 (stereo not drawn)	20	-9	-1	0	0
CCc1ccc(OS(=O)(=O)c2cn(C)c(=O)n(C)c2=O)cc1	-3	-5	0	2	41*
O=C(OCC(=O)N1CCCC1)c1ccc(NS(=O)(=O)c2cccs2)cc1O	1	21	1	0	17
CCOC(=O)c1c(C)oc2c1c(C=NCC1CCCO1)c(O)c1ccccc12 (stereo not drawn)	16	27	-1	/	-15
COc1cc(/C=C2\SC(=O)N(c3cccc(Cl)c3)C2=O)cc([N+](=O)[O-])c1O	/	/	1	/	85*
c1ccc(C[n+]2csc3ccccc32)cc1	10	-12	0	1	43*
CC(C)(C)NC(=O)CN(C(=O)CS(=O)CC(=O)Nc1ccc(F)cc1)c1cccc(F)c1 (stereo not drawn)	5	4	2	0	-16
Cc1ccc(S(=O)(=O)N[C@H](C(=O)Oc2ccc3c(C(F)(F)F)cc(=O)oc3c2)c2ccccc2)cc1	22	17	0	1	36*
Cc1cc(=O)[nH]c(N/N=C/c2cccs2)n1	1	-12	1	0	12
CC1(C(=O)NC(=S)N(CCC#N)c2ccccc2)CC1(Cl)Cl (stereo not drawn)	19	4	2	0	47*
CCN(CCN(C)C)C(=O)Cn1ncc2c1-c1cc(C)ccc1OC2	-8	-6	0	2	17
COc1cc(/C=N/NC(=O)c2nnn(-c3nonc3N)c2C)ccc1OCc1ccc(Cl)cc1	/	/	/	/	8
SMILES	PABP polyA inh	eIF4H FP inh	PERK inh	GRK2 inh	MLLE-PAM2 inh
O=S(=O)(c1ccc(Nc2ccc(-c3ccc4c(c3)OCCO4)nn2)cc1)N1CCCC1	-2	-1	-1	5	-4
O=C(O)c1ccccc1N=Nc1ccc(O)cc1	/	/	/	0	41*
COC(=O)CC(NC(=S)NC(=O)c1ccccc1)c1ccc(Br)cc1 (stereo not drawn)	24	16	/	0	46*
CC(C)c1ccc(NC(=O)CCCN2C(=S)NC(C)(C)CC2C)cc1 (stereo not drawn)	0	-6	0	0	-85
O=C1CCCC2=C1Sc1ccccc1N2	36	43	2	0	43*
COc1cccc(NC(=O)C(c2ccccc2)N2CCCCC2)c1 (stereo not drawn)	96*	8.5*	1	1	-5
N#CC1=C(N)Oc2cc(N)ccc2C1c1ccc(F)cc1F (stereo not drawn)	20*	59	/	0	-28
COc1cc([N+](=O)[O-])ccc1-c1ccc(C(=O)Nc2ccc(NC(C)=O)cc2)o1	12	9	0	0	-12
O=C(CCN1C(=O)C2CC=CCC2C1=O)Nc1ccc(S(=O)(=O)N2CCCCC2)cc1 (stereo not drawn)	/	/	/	/	-1
CN(C)S(=O)(=O)c1cccc(NC(=O)/C=C/c2ccc(S(=O)(=O)N3CCOCC3)cc2)c1	/	/	/	0	3
Cc1ccc(Cl)cc1N1C(=O)CC(Sc2ncccn2)C1=O (stereo not drawn)	-6	-4	/	3	42*
O=C(COc1ccc(C(=S)N2CCOCC2)cc1Cl)Nc1ccccc1Cl	-13	9	1	0	41*
O=C(NC(=S)Nc1ccc(S(=O)(=O)N2CCCCC2)cc1)c1cccs1	-1	2	0	1	44*
O=C(O)Cc1ccc(N=Nc2c(O)c(C(=O)O)cc3ccccc23)cc1	45*	77*	1	1	3
CCOc1ccc(NS(=O)(=O)c2ccc(C(=O)NCC(c3ccc(OC)cc3)N3CCOCC3)cc2)cc1 (stereo not drawn)	/	/	/	2	0
CCOc1c(OC(C)=O)ccc(/C=C2\N=C(SCC)SC2=O)c1[N+](=O)[O-]	6	8	0	100*	9
O=C(COC(=O)CCC(NC(=O)OCc1ccccc1)C(=O)OCC(=O)Nc1ccccc1)Nc1ccccc1 (stereo not drawn)	59*	-1	1	4	-4
COc1ccc(-n2nc(C(=O)NCc3ccco3)c3c4ccccc4n(C)c3c2=O)cc1	89*	2.8*	0	4	8
COc1ccc(CNC(=O)CN(Cc2ccc(F)cc2)C(=O)c2csnn2)cc1	-7	-8	0	1	34
CN1Cc2c(N3CCOCC3)nc(SCc3ccccc3)c(C#N)c2CC1(C)C	?	?	0	0	40*
Cc1ccc(CNC(=O)c2ccc3c(c2)S(=O)(=O)c2ccccc2C3=O)o1	/	/	/	7	9
OC(c1ccc(F)c(F)c1)c1nc(-c2cc(F)cc(F)c2)cs1 (stereo not drawn)	/	/	/	/	2
Cc1ccc(S(=O)(=O)Nc2cc(C)c(O)c(Sc3n[nH]c(C)n3)c2)cc1	2	12	/	4	42*

Bioassay records as filed in PubChem BioAssay.
